The list is not random: actives were taken first. Their share in the collection is about 2.3%.
Mcl1 Noxa PPI – disrupts binding of human Mcl-1 to Noxa peptide | Q07820 | TR-FRET Mcl-1/Noxa peptide binding, 2 h | inhibition, % at 21.7 µM | 220,000 compounds, 1.5% hits | AID 1022;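 active = compounds that cut the protein-peptide binding signal by more than 50% relative to plate controls in a single-dose test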;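 also: His-tagged Mcl-1 with rhodamine Noxa BH3 peptide and terbium anti-His antibody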
Target sequence (Q07820 whole entry, looked up): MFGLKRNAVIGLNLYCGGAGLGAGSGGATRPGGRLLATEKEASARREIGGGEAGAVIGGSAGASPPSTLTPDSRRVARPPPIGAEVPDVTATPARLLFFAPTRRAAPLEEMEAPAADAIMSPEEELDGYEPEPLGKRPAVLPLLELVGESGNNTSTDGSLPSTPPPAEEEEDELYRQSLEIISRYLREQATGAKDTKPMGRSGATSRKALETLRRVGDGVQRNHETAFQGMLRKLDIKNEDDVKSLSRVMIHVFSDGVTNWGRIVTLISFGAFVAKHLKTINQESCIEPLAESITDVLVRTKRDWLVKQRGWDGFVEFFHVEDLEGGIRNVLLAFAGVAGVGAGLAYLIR
Mcl-1 Bim block – human Bim-Mcl-1 interaction inhibition | Bead-based flow cytometry, Bim peptide-Mcl-1 binding | Q07820 | AID 1009 | inhibition, % at 10 µM | 190,000 compounds, 0.1% hits; in the data active = inhibition above about 40%
MCL1-BIM inh – MCL1-BIM-BH3 interaction inhibition (human); GST-MCL1 / FITC-Bim-BH3 fluorescence polarization; Q07820; 320,000 compounds, 0.68% hits; inhibition, % at 10.9 µM;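 active = inhibition above the mean inhibition of all tested compounds plus 3 SD, set per campaign, cut at about 40% in these data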;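 also: higher means more loss of mP so more displacement of Bim peptide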
Bcl-xL primary – Bcl-xL (human) inhibition; GST-Bcl-xL / FITC-Bim BH3 peptide fluorescence polarization; inhibition, % at 10.9 µM; 320,000 compounds, 0.7% hits; AID 2129; Q07817;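 active = inhibition above the mean of all tested compounds plus 3 SD, cutoff set per campaign, cut at about 30% in these data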;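 also: inhibitors lower millipolarization by displacing the labeled peptide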
Target sequence (Q07817 whole entry, looked up): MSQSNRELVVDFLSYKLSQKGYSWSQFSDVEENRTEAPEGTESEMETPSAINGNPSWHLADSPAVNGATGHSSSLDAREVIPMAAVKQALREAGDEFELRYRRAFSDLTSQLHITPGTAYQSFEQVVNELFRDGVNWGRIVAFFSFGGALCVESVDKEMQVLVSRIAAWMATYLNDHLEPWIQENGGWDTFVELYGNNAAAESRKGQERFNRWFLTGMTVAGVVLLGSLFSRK
Mcl1 Bid PPI – disrupts binding of human Mcl-1 to Bid peptide | TR-FRET Mcl-1/Bid-Dy647 peptide binding, 1536-well | Q07820 | inhibition, % at 21.7 µM | 220,000 compounds, 0.97% hits;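 active = compounds that cut the binding signal by more than half at the single screening dose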;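 also: His-tagged Mcl-1 with europium anti-His antibody binding Bid BH3 peptide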
GLD-1 TGE inh – GLD-1-TGE RNA interaction inhibition (C. elegans) | inhibition, % at 5.96 µM | Q17339 | AID 2280 | purified GLD-1 + fluorescein TGE RNA, fluorescence polarization | 320,000 compounds, 0.44% hits;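 active = percent inhibition above a per-plate cutoff, the plate mean of test compounds plus 3 SD, cut at about 30% in these data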
BCLXL inh confirm – Bcl-xL (human) inhibition, MCL1 counter-screen confirmation; inhibition, % at 10.9 µM; GST-Bcl-xL / FITC-Bim BH3 peptide FP binding; shares compounds with MCL1-BIM inh; 1,700 compounds, 54% hits;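 active = inhibition above a cutoff equal to the mean inhibition of all tested compounds plus 3 SD, cut at about 30% in these data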
MCL1 inh confirm – confirmation of human MCL1 and BIM-BH3 interaction inhibitors; shares compounds with MCL1-BIM inh; GST-MCL1 / FITC-Bim-BH3 fluorescence polarization; inhibition, % at 10.9 µM; 1,700 compounds, 61% hits; AID 2168;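 active = inhibition above the average of all tested compounds plus 3 SD, cut at about 40% in these data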
Large screens that a line does not name were inactive (follow-up assays come after a bar, where shown).

O=C(C1=C(O)C(=O)N(c2nccs2)C1c1ccccc1)c1cc2ccccc2o1 (stereo unspecified)	MCL1-BIM inh active, Bcl-xL primary 185, GLD-1 TGE inh 174 (no result: Mcl-1 Bim block) | BCLXL inh confirm 177 | MCL1 inh confirm active
O=C(c1cc(=O)c2ccccc2o1)N1CCN(c2cccc(Cl)c2)CC1	none
COc1cccc(NS(=O)(=O)c2ccc3c(c2)C2C=CCC2C(c2ccc(C(=O)O)cc2)N3)c1 (stereo unspecified)	Mcl1 Noxa PPI 97, MCL1-BIM inh 58 | BCLXL inh confirm inactive | MCL1 inh confirm 46
Cc1cccc(N=C2NC(=O)S/C2=C\c2ccco2)c1	MCL1-BIM inh 42, Bcl-xL primary 35 | BCLXL inh confirm inactive | MCL1 inh confirm inactive
O=C(N/N=C/c1ccc(-c2ccc(S(=O)(=O)Nc3ncccn3)cc2)o1)c1cc2ccccc2cc1O	Mcl1 Noxa PPI 106, MCL1-BIM inh 64, Mcl1 Bid PPI 51 | BCLXL inh confirm inactive | MCL1 inh confirm 57
O=c1oc2c3c4c(cc2s1)CCCN4CCC3	Mcl1 Noxa PPI 51, MCL1-BIM inh 165, Bcl-xL primary 130, GLD-1 TGE inh 76 | BCLXL inh confirm 99 | MCL1 inh confirm 120
COc1ccc(/C=N/NC(=O)c2nn(-c3ccccc3)c(=O)c3c(N)scc23)cc1	Mcl1 Noxa PPI 55, MCL1-BIM inh 41 | BCLXL inh confirm inactive | MCL1 inh confirm inactive
O=C(CCc1ccc(S(=O)(=O)N2CCOCC2)cc1)N/N=C/c1ccc(F)cc1F	none
CC(=O)Oc1cc2cccc(OC(C)=O)c(=O)c2c(OC(C)=O)c1OC(C)=O	Mcl1 Noxa PPI 66, MCL1-BIM inh 105, Bcl-xL primary 81 | BCLXL inh confirm inactive | MCL1 inh confirm inactive
Cc1nc2ccccn2c1C(=O)N/N=C/c1ccc([N+](=O)[O-])o1	MCL1-BIM inh 41 | BCLXL inh confirm inactive | MCL1 inh confirm 54
C=CCn1c(CC#N)nnc1N1CCOCC1	MCL1-BIM inh 65 | BCLXL inh confirm inactive | MCL1 inh confirm inactive
CC(=O)Oc1ccc2c(c1)O/C(=C\c1ccncc1)C2=O	MCL1-BIM inh 151, Bcl-xL primary 126, GLD-1 TGE inh 93 (no result: Mcl-1 Bim block) | BCLXL inh confirm 90 | MCL1 inh confirm 115
CCN(CC)c1ccc2cc(NC(=O)CCC(=O)O)c(=O)oc2c1	MCL1-BIM inh 113, Bcl-xL primary 103, GLD-1 TGE inh 75 | BCLXL inh confirm 106 | MCL1 inh confirm 118
CC1(C)CC(=O)C2=C(C1)OC(N)=C(C#N)C2c1ccccc1[N+](=O)[O-] (stereo unspecified)	MCL1-BIM inh 186, Bcl-xL primary 165, GLD-1 TGE inh 119 | BCLXL inh confirm 93 | MCL1 inh confirm 114
c1ccc2[nH]c3cc4ncnc4cc3nc2c1	MCL1-BIM inh active, Bcl-xL primary active, GLD-1 TGE inh active | BCLXL inh confirm active | MCL1 inh confirm active
CCCCN(C(=O)c1cccc(-n2cccc2)c1)c1c(N)n(Cc2ccccc2)c(=O)[nH]c1=O	MCL1-BIM inh 78 (no result: Mcl1 Noxa PPI, Mcl-1 Bim block, Mcl1 Bid PPI) | BCLXL inh confirm inactive | MCL1 inh confirm inactive
N#C/C(N=Nc1ccccc1O)=N\Nc1ccccc1O	none (no result: Mcl1 Noxa PPI, Mcl-1 Bim block, Mcl1 Bid PPI)
O=c1[nH]c2ccccc2nc1/C=C(\O)c1cccs1	MCL1-BIM inh 100, Bcl-xL primary 81 | BCLXL inh confirm 88 | MCL1 inh confirm 91
O=C(c1ccco1)[C@@H]1[C@@H]2C(=O)N(c3ccccc3)C(=O)[C@@H]2C2c3ccccc3C=CN21 (stereo partly specified)	MCL1-BIM inh 79, Bcl-xL primary 79, GLD-1 TGE inh 69 (no result: Mcl1 Noxa PPI, Mcl-1 Bim block, Mcl1 Bid PPI) | BCLXL inh confirm 60 | MCL1 inh confirm 77
N#CC1=C(N)Oc2c(ccc3cccnc23)C1c1ccccc1 (stereo unspecified)	none (no result: Mcl-1 Bim block)
C=CCOc1c(/C=N\NC(N)=O)cccc1OC	none (no result: Mcl-1 Bim block)
CCOc1ccc(S(=O)(=O)NCCC(=O)N2CC=C(c3ccccc3)CC2)cc1	none (no result: Mcl1 Noxa PPI, Mcl-1 Bim block, Mcl1 Bid PPI)
NC(=O)C1Cc2ccccc2CN1C(=O)c1nn(Cc2ccccc2)c(=O)c2ccccc12 (stereo unspecified)	none (no result: Mcl1 Noxa PPI, Mcl-1 Bim block, Mcl1 Bid PPI)
COc1cccc(/C=C(\CC(=O)O)c2nc3ccccc3s2)c1	none
O=S(=O)(c1cc(O)ccc1O)c1cccc2c(S(=O)(=O)c3cc(O)ccc3O)cccc12	MCL1-BIM inh 46 (no result: Mcl1 Noxa PPI, Mcl-1 Bim block, Mcl1 Bid PPI) | BCLXL inh confirm inactive | MCL1 inh confirm 52
O/C=c1\ccc2cccc3nc(C(F)(F)F)nc1c23	MCL1-BIM inh 94, Bcl-xL primary 86, GLD-1 TGE inh 37 (no result: Mcl1 Noxa PPI, Mcl-1 Bim block, Mcl1 Bid PPI) | BCLXL inh confirm 118 | MCL1 inh confirm 133
CCOc1ccc2nc3cc(NCc4ccc(OC)cc4)ccc3c(N)c2c1	MCL1-BIM inh active, Bcl-xL primary 184 (no result: Mcl1 Noxa PPI, Mcl-1 Bim block, Mcl1 Bid PPI) | BCLXL inh confirm 139 | MCL1 inh confirm 166
Cc1ccc(-c2csc3ncn(CC#N)c(=O)c23)cc1	none
COc1ccccc1/C=c1\sc2nc(-c3ccco3)nn2c1=O	Mcl1 Noxa PPI 74, MCL1-BIM inh 60 | BCLXL inh confirm inactive | MCL1 inh confirm 52
O=C(CSc1nnc2c(n1)[nH]c1ccccc12)NCc1ccco1	Mcl1 Noxa PPI 73
O=C1/C(=C/c2ccc([N+](=O)[O-])cc2)C=C(c2ccccc2)N1c1ccccc1	none
COc1cccc(CN(C)C(=O)[C@@H](NC(=O)c2ccc(C)cc2)C(C)C)c1	none (no result: Mcl1 Noxa PPI, Mcl-1 Bim block, Mcl1 Bid PPI)
CN(Cc1c(F)cccc1Cl)C(=O)CNC(=O)c1cccs1	none (no result: Mcl1 Noxa PPI, Mcl-1 Bim block, Mcl1 Bid PPI)
COc1ccccc1C1Nc2cccc3cccc(c23)N1	none
CCn1c(O)c(/C=N/N=C/c2ccccc2)c2ccc(C3=NNC(=O)CC3)cc21	MCL1-BIM inh 90, Bcl-xL primary 49 | BCLXL inh confirm 96 | MCL1 inh confirm 109
O=C(CSc1nc(C2CC2)nc2ccccc12)N1CCCCC1	none (no result: Mcl1 Noxa PPI, Mcl-1 Bim block, Mcl1 Bid PPI)
CC1=CC(=Nc2c(C)n(C)n(-c3ccccc3)c2=O)C=CC1=O	MCL1-BIM inh 126, Bcl-xL primary 125, GLD-1 TGE inh 76 (no result: Mcl-1 Bim block) | BCLXL inh confirm inactive | MCL1 inh confirm inactive
COc1cc(/C=N/n2c(=S)[nH]nc(C)c2=O)cc([N+](=O)[O-])c1O	none
CC1(C)Oc2ccc(C(=O)NC3CCCC3)cc2N(CC(=O)NC2CCCCC2)C1=O	MCL1-BIM inh 54 | BCLXL inh confirm inactive | MCL1 inh confirm inactive
CCOC(=O)CC1C(=O)NCCN1C(=O)c1ccc(Cl)c(Cl)c1 (stereo unspecified)	none (no result: Mcl1 Noxa PPI, Mcl-1 Bim block, Mcl1 Bid PPI)
C=CCN1C(c2ccccc2)=CS/C1=C(/C#N)c1nnc(N2CCOCC2)n1-c1ccccc1	none
O=C(NC(Cc1ccccc1)C(=O)O)/C(=C/c1ccco1)NC(=O)c1cccc(Br)c1 (stereo unspecified)	MCL1-BIM inh 51, Bcl-xL primary 37 | BCLXL inh confirm inactive | MCL1 inh confirm inactive
CS(=O)(=O)Oc1ccc2c(c1)O/C(=C\c1cccnc1)C2=O	none (no result: Mcl-1 Bim block)
